Measurements published in PubChem BioAssay AID1159580 (chemical genetic matrix, 2015).
Where “and” joins values, the source holds several entries; their conditions need not be identical. Equal values may be shown once. Out of some 5,500 compounds screened, about 2,000 (36%) were called active. Another 18% or so got no clear call; they are omitted. Rule as the data show it: active = normalized growth mostly below about 0.91 (no sharp cut-off); inconclusive = no clear call, values can overlap the other calls; inactive = mostly above about 0.92. Some of the results follow.

Test: chemical genetic growth profiling, strain panel (AID 1159580);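 also: tested at 20 µM; growth read once vehicle control cultures reached saturation at 30 °C; 1 = growth at the plate median or of vehicle wells; lower values mean less growth of the strain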
Conditions: S. cerevisiae deletion strains, growth OD

Measured: normalized growth

CCn1cc(C(=O)O)c(=O)c2ccc(C)nc21
inactive: locus YAL013W, strain DEP1, active compounds read low 0.938 and 0.977 | locus YAL040C, strain CLN3, active compounds read low 0.961 | locus YBL061C, strain skt5, active compounds read low 0.928 | locus YBR009C, strain hhf1, active compounds read low 0.947 | locus YBR021W, strain FUR4, active compounds read low 1.09 | locus YBR023C, strain chs3, active compounds read low 0.945 | locus YBR171W, strain sec66, active compounds read low 0.931 | locus YBR231C, strain swc5, active compounds read low 0.936 | locus YCL011C, strain gbp2, active compounds read low 0.939 | locus YCL016C, strain dcc1, active compounds read low 0.945 | locus YCL029C, strain bik1, active compounds read low 0.935 | locus YCL061C, strain MRC1 (second series), active compounds read low 0.961 | locus YCL061C, strain MRC1, active compounds read low 0.936 | locus YCL069W, strain vba3, active compounds read low 0.943 | locus YCR088W, strain abp1, active compounds read low 0.953 | locus YDL005C, strain med2, active compounds read low 0.983 | locus YDL035C, strain GPR1, active compounds read low 0.963 | locus YDL074C, strain BRE1, active compounds read low 1.06 | locus YDL101C, strain DUN1, active compounds read low 0.941 | locus YDL134C, strain PPH21, active compounds read low 0.912 | locus YDL185W, strain tfp1, active compounds read low 0.924 | locus YDR001C, strain nth1, active compounds read low 0.94 | locus YDR069C, strain doa4, active compounds read low 0.932 | locus YDR101C, strain arx1, active compounds read low 0.92 | locus YDR150W, strain NUM1, active compounds read low 0.936 and 0.96 | locus YDR159W, strain sac3, active compounds read low 1.07 | locus YDR162C, strain NBP2, active compounds read low 0.936 | locus YDR297W, strain sur2, active compounds read low 0.928 | locus YDR318W, strain mcm21, active compounds read low 0.963 | locus YDR334W, strain swr1, active compounds read low 0.916 | locus YDR335W, strain msn5, active compounds read low 0.937 | locus YDR363W, strain ESC2, active compounds read low 0.965 | locus YDR388W, active compounds read low 0.941 | locus YDR392W, strain spt3, active compounds read low 1.03 | locus YDR502C, strain sam2, active compounds read low 0.961 | locus YEL003W, strain gim4, active compounds read low 0.939 | locus YEL037C, strain rad23, active compounds read low 0.926 | locus YEL061C, strain CIN8 (second series), active compounds read low 0.935 | locus YEL061C, strain CIN8, active compounds read low 0.946 | locus YER002W, strain NOP16, active compounds read low 0.958 | locus YER015W, strain faa2, active compounds read low 0.947 | locus YER016W, strain bim1, active compounds read low 0.924 | locus YER110C, active compounds read low 0.9 | locus YER111C, strain swi4, active compounds read low 0.966 | locus YER155C, strain BEM2 (second series), active compounds read low 0.943 | locus YER155C, strain BEM2, active compounds read low 0.951 | locus YER167W, strain BCK2, active compounds read low 0.988 | locus YFR010W, strain ubp6, active compounds read low 0.974 | locus YGL078C, strain dbp3, active compounds read low 0.947 | locus YGL086W, strain mad1, active compounds read low 0.954 | locus YGL227W, strain vid30, active compounds read low 0.939 | locus YGL248W, strain PDE1, active compounds read low 0.906 | locus YGL253W, strain hxk2, active compounds read low 0.957 | locus YGR078C, strain PAC10, active compounds read low 0.997 | locus YGR135W, strain pre9, active compounds read low 0.916 | locus YGR229C, strain SMI1, active compounds read low 1 and 0.98 | locus YHR013C, strain ard1, active compounds read low 1.02 | locus YHR027C, strain rpn1, active compounds read low 0.938 | locus YHR030C, strain SLT2, active compounds read low 0.921 and 0.918 | locus YHR079C, strain IRE1 (second series), active compounds read low 0.932 | locus YHR079C, strain IRE1, active compounds read low 0.97 | locus YHR142W, strain chs7, active compounds read low 0.979 | locus YHR200W, strain rpn10, active compounds read low 0.963 | locus YIL066C, strain RNR3, active compounds read low 0.972 | locus YIL073C, strain SPO22, active compounds read low 0.97 | locus YIL125W, strain kgd1, active compounds read low 0.951 | locus YJL092W, strain hpr5, active compounds read low 0.961 | locus YJL095W, strain BCK1 (second series), active compounds read low 0.942 | locus YJL095W, strain BCK1, active compounds read low 0.949 and 0.948 | locus YJL115W, strain asf1, active compounds read low 0.956 | locus YJL129C, strain trk1, active compounds read low 0.972 | locus YJL154C, strain vps35, active compounds read low 0.959 | locus YJL164C, strain tpk1, active compounds read low 0.946 | locus YJL166W, strain qcr8, active compounds read low 0.94 | locus YJL187C, strain SWE1 (second series), active compounds read low 0.93 | locus YJR043C, strain POL32, active compounds read low 0.967 | locus YJR066W, strain TOR1, active compounds read low 0.899 | locus YJR075W, strain HOC1, active compounds read low 0.972 and 0.961
active: locus YAL021C, strain ccr4, active compounds read low 0.805 | locus YAL026C, strain drs2, active compounds read low 0.855 | locus YAL030W, strain snc1, active compounds read low 0.917 | locus YBR229C, strain ROT2, active compounds read low 0.914 | locus YBR279W, strain paf1, active compounds read low 0.924 | locus YDL040C, strain nat1, active compounds read low 0.923 | locus YDL192W, strain arf1, active compounds read low 0.9 | locus YDR137W, strain rgp1, active compounds read low 0.345 | locus YDR195W, strain ref2 0.691 | locus YGL167C, strain pmr1, active compounds read low 0.912 | locus YGL173C, strain kem1, active compounds read low 0.799 | locus YGL240W, strain doc1, active compounds read low 0.834 | locus YHR094C, strain hxt1, active compounds read low 0.923 | locus YHR129C, strain ARP1, active compounds read low 0.918 | locus YIR030C, strain dcg1, active compounds read low 0.914 | locus YJL134W, strain LCB3, active compounds read low 0.92 | locus YJL168C, strain set2, active compounds read low 0.895
